Assay outcomes: PubChem BioAssay, The Scripps Research Institute Molecular Screening Center
An excerpt weighted towards active compounds, which were near 5.7% of everything screened.
hgDAF12 agonist: H. glycines DAF-12 receptor agonists, primary screen, cell-based, luminescence, HEK293, GAL4 fusion, UAS-luciferase. HEK293 GAL4-hgDAF12 UAS-luciferase reporter, agonist luminescence; normalized to butyrate control. activation, % at 6.8 µM. hit rate 1.8% among 370,000;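 active = activation above a cutoff set at the mean of all screened compounds plus 3 SD, cut at about 10% in these data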
DAX1 inh-1: DAX1 (NR0B1) inhibitors, primary screen, cell-based, HEK293, Gal4-DAX1, luciferase luminescence. Nuclear receptor subfamily 0 group B member 1 (Homo sapiens), P51843. HEK293 Gal4-DAX1 luciferase reporter. inhibition, % at 6.75 µM. hit rate 0.99% among 340,000. AID 504766, 2011;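 active = inhibition above the mean over all tested compounds plus 3 SD, cut at about 4.2% in these data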;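 also: inhibition shows as a rise in luminescence from relieved DAX1 repression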
Target sequence (P51843 207-470 limits assumed): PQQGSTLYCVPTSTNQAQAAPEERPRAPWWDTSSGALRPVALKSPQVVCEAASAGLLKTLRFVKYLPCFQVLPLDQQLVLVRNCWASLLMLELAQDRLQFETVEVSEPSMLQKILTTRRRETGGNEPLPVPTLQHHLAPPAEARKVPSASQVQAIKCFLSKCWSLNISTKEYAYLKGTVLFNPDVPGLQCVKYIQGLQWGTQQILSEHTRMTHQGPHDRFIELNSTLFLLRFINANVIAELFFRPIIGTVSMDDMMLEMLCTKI
DAX1 inh-2: DAX1 (NR0B1) inhibitors on StAR promoter, primary screen, cell-based, luminescence, SF-1 (NR5A1), full-length DAX-1 | inhibition, % at 6.8 µM | AID 652010, 2013 | hit rate 1.1% among 370,000 | HEK293T StAR-luciferase reporter, SF-1/DAX-1 repression relief;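 active = inhibition above the mean over all tested compounds plus 3 SD, cut at about 3.6% in these data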;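 also: higher inhibition means more luminescence from relief of DAX-1 repression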
hcDAF12 agonist: H. contortus DAF-12 nuclear receptor activators, primary screen, cell-based, luminescence, HEK293, lit1-tk-luc reporter; HEK293 hcDAF-12 lit1-tk-luc reporter; 0% DMSO, 100% Δ7-dafachronic acid; activation, % at 6.8 µM; hit rate 1.4% among 370,000;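 active = activation above the mean of all tested compounds plus 3 SD, cut at about 5.5% in these data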
ssDAF-12 act: S. stercoralis DAF-12 nuclear receptor activators, primary screen, cell-based, luminescence, HEK293, GRIP1 co-expression, lit1-tk-luc; HEK293 ssDAF-12/GRIP1 lit1-tk-luc reporter; % of 3 µM dafachronic acid response; activation, % at 6.8 µM; hit rate 1% among 370,000; Nuclear hormone receptor DAF-12 (Strongyloides stercoralis);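 active = activation above the mean over all tested compounds plus 3 SD, cut at about 0.9% in these data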
AHR activator: AHR activators, primary screen, cell-based, luminescence, luciferase reporter, human; Aryl hydrocarbon receptor (Homo sapiens), P35869; activation, % at 5 µM; AHR-responsive luciferase reporter cells; AID 2796, 2010; hit rate 2.5% among 320,000; in the data active = activation above about 47%
Large screens that a line does not name were inactive.

O=C(N/N=C/c1ccccc1[N+](=O)[O-])c1ccncc1	none
C[C@H](c1ccccc1)N1C[C@@H](COCc2ccccc2)Oc2cc(N3CC[C@@H](O)C3)ccc2S1(=O)=O	DAX1 inh-2 3.9 (no result: DAX1 inh-1, AHR activator)
CCn1nc(NC(=O)c2ccccc2)c2cc3cccc(C)c3nc21	none
COc1ccc(/C=N/NC(=S)SC)cc1OC	none
CCC[C@H]1[C@@H](NC(=O)C(c2ccccc2)c2ccccc2)CC[C@@]23CCCN2C(=O)CCC[C@@H]13	none (no result: DAX1 inh-1, DAX1 inh-2, AHR activator)
COCCN(Cc1cc2cc(C)ccc2n2nnnc12)C(=S)Nc1ccc(OC)cc1	none (no result: AHR activator)
CC(=O)c1ccc(N2CCN(C(=O)/C=C/c3ccc4ccccc4n3)CC2)cc1	none
Cc1cc(C)c(S(=O)(=O)Nc2ccccn2)c(C)c1	DAX1 inh-1 4.3
O=C(Nc1ccccc1C(=O)Nc1ccccc1)c1ccco1	AHR activator 75.8
Cc1c[nH]c2cccc(-c3ccccc3)c12	none (no result: DAX1 inh-1, AHR activator)
O=C(NCc1ccccc1)c1ccc(-c2ccccc2F)o1	ssDAF-12 act 0.9
CS(=O)(=O)N(CC(=O)N1CCCC1)c1cc(Cl)c(Cl)cc1Cl	none (no result: hgDAF12 agonist, DAX1 inh-2, hcDAF12 agonist, ssDAF-12 act)
O=C1C(Cl)=C(Nc2ccccc2O)C(=O)N1c1ccccc1	AHR activator 55.5
O=C1CCN(C(=O)CSc2ccc(Cl)cc2)N1	DAX1 inh-1 5.8
COc1ccc(C(=O)Nc2ccc(Nc3ccccc3)cc2)cc1Br	none
c1cncc(C2Nc3ccccc3-c3nc4ccccc4n32)c1 (centres undefined)	none
CCCC(=O)Nc1sc(C(=O)Nc2cccc(N)c2)c(C)c1C(=O)OC	DAX1 inh-2 3.9
CCC1(C)CC(C(N)=S)CCO1 (centres undefined)	none
O=C(NC(=S)NC1CCC(O)CC1)c1ccco1 (centres undefined)	DAX1 inh-2 4.1
COc1cccc(C(=O)OCC(=O)Nc2nnc(-c3ccccc3)o2)c1	DAX1 inh-1 5.3
CN=CC1=C(O)C(C(=O)OC)C(C)(C)CC1=O (centres undefined)	DAX1 inh-1 4.3
Nc1nc(-c2cc3ccccc3o2)cs1	DAX1 inh-1 5.2
CCOC(=O)c1ccc2nc(Nc3nc4ccc(F)cc4s3)sc2c1	none
COc1ccc(-c2ccc(SCc3ccccn3)nn2)cc1OC	none
Cc1ccc2nc(-c3ccc(C#N)cc3)c(Cc3cccc(Cl)c3)n2c1	none (no result: DAX1 inh-1, AHR activator)
CCOC(=O)c1oc2ccccc2c1NC(=O)C(C)(C)C	none
O=c1c(N2CCOCC2)c(N2CCOCC2)c1=O	DAX1 inh-1 7.2
O=C(Nc1ccc2c(c1)OCCO2)c1cccc(Cl)c1Cl	hgDAF12 agonist 12
CC(=O)N/C(=C/c1cccnc1)C(=O)Nc1ccc(Cl)cc1	none
COc1ccc2nc(NC(=O)CSCC(=O)Nc3cc(C)on3)sc2c1	DAX1 inh-2 4.2
COC(=O)c1cc(=O)n(Cc2ccc(F)cc2)c(=NCc2ccc(F)cc2)s1	ssDAF-12 act 1.4
Cc1ccc2nc(-c3ccc(C#N)cc3)c(Cc3ccccc3)n2c1	hgDAF12 agonist 11 (no result: DAX1 inh-1, AHR activator)
O=C(Nc1nc(-c2cccs2)cs1)c1ccc(Cl)s1	hgDAF12 agonist 11
CCCS(=O)(=O)NC(=O)C1(C)CCCN(C(=O)c2sccc2C)C1 (centres undefined)	none (no result: DAX1 inh-1, AHR activator)
O[C@@H]1CN(CC2CCCCC2)[C@@H](c2ccc(Cl)cc2)C[C@H]1n1cc(C2CC2)nn1	none (no result: AHR activator)
Cc1nc(Nc2ccc(Cl)cc2)c2oc3ccccc3c2n1	AHR activator 78
Cn1c2ccc(CC(=O)O)cc2c2cc(CC(=O)O)ccc21	none
